In the library only some 3.5% were active in any assay of this set; here they are far more common.
GPR151 ag = activators of human GPR151; AID 1508602; Q8TDV0; activation, % at 11.2 µM; PathHunter beta-arrestin GPR151 cells, luminescence; actives 1% (n = 650,000); in the data active means activation above about 4.9%
MITF inh = human MITF inhibition, primary screen | O75030 | AlphaScreen MITF homodimerization, bead proximity signal | inhibition, % at 2.6 µM | actives 0.91% (n = 650,000); in the data active means inhibition above about 50%
FBW7 activator = human FBW7 E3 ligase activation, primary screen; Q969H0; AlphaScreen FBW7–phospho-cyclin E peptide binding, activator screen; normalized activity (activation), % at 26.1 µM; actives 0.13% (n = 650,000); AID 1259310; in the data active means normalized activity above about 1.9%;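 further: purified mutant Fbw7 with reduced substrate affinity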
TEAD-YAP inh = TEAD-YAP interaction inhibition | HEK-TIYL cells, TEAD-Gal4/YAP UAS-luciferase luminescence | actives 1.4% (n = 640,000) | inhibition, % at 9.12 µM | AID 1259422; in the data active means inhibition above about 32%
GPR151 conf act = human GPR151 activation, confirmation screen; shares compounds with GPR151 ag; GPR151 PathHunter beta-arrestin cells, luminescence, 90 min; % of EA-reagent control over plate median; activation, % at 11.2 µM; 6,700 tested, under 10 active;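 active means mean percent activation across replicates above the confirmation screen cutoff of 4.91%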
GPR119 ag = counter-screen for GPR151 activators: effect on human GPR119; shares compounds with GPR151 ag; GPR119 PathHunter beta-arrestin cells, luminescence, 90 min; 0 = compound-well median, 100 = enzyme-acceptor control; activation, % at 11.2 µM; actives 0.3% (n = 6,700); AID 1508611;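 active means mean percent activation in the counterscreen above 29.09%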;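 further: counterscreen on off-target GPR119 to flag nonselective hits from the GPR151 activator screen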
Target sequence (Q8TDV5 whole entry, looked up): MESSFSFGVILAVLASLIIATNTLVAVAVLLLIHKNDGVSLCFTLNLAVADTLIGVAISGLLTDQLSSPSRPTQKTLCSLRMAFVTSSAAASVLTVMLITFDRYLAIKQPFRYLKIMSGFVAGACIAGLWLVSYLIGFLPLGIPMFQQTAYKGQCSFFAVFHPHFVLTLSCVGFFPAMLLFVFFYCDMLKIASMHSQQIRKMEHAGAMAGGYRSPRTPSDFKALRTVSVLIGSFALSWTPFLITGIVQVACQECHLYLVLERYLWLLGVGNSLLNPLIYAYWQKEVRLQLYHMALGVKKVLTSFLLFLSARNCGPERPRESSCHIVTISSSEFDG
Numbers stand for hits; - = inactive; . = no result shown.

SMILES	GPR151 ag	MITF inh	FBW7 activator	TEAD-YAP inh	GPR151 conf act	GPR119 ag
CCOC(=O)C1CCN(C(=O)/C(=C/c2cccc([N+](=O)[O-])c2)c2ccccc2)CC1	8.7	-	-	-	-	-
COc1ccc(NC(=O)CC2C(=O)N(c3ccc(Cl)cc3)C(=S)N2CCCN2CCOCC2)cc1 (stereo unspecified)	5.0	-	-	-	-	-
COc1ccc(N/C=C/C(=O)c2ccc(OC)c(OC)c2)cc1	-	-	-	-	.	.
Cc1cc2ccccc2c(=O)n1CC(=O)NCCCN1CCOCC1	-	-	-	-	.	.
Cn1c(=NC(=O)CS(=O)(=O)c2ccccc2)sc2ccccc21	5.0	-	-	-	-	-
COc1cccc(CNC(=O)C2CCCc3sc(NC(=O)c4ccccc4)nc32)c1 (stereo unspecified)	5.2	-	-	-	-	-
CC[n+]1c(C)sc2ccc(C)cc21	-	-	-	-	.	.
CC(=O)Nc1ccc(OS(=O)(=O)c2ccc(NC(C)=O)cc2)cc1	-	-	-	-	.	.
Cc1c(=O)n(OCc2ccccc2F)c2ccccc2[n+]1[O-]	12	-	-	-	-	-
N#Cc1c(NC(=O)c2ccc([N+](=O)[O-])cc2Cl)sc2c1CCCCCC2	-	-	-	-	.	.
COc1ccc(S(=O)(=O)N(C)CC(=O)Nc2cccc(OC)c2)cc1	6.2	-	-	-	-	-
c1nc(N2CCOCC2)c2sc3nc(N4CCCCC4)c4c(c3c2n1)CCCC4	-	-	-	-	.	.
Cc1csc(Nc2ccccc2)[n+]1CC(O)c1ccc([N+](=O)[O-])cc1 (stereo unspecified)	6.3	-	-	-	-	-
CCN1C(=O)/C(=C/c2ccc(OCc3ccc(C(=O)O)cc3)cc2)NC1=S	7.8	-	-	-	-	-
CC(C)CNC(=O)NC(=O)COC(=O)c1ccccc1N=Nc1ccc(O)cc1	5.9	-	-	-	-	-
CCN(CC)c1ccc2cc(C=O)c(=O)oc2c1	-	-	-	-	.	.
Cc1cc2c(cc1C)N(C(=O)Nc1ccccc1)C(C)(C)CC2C (stereo unspecified)	-	-	-	-	.	.
Cc1cc(C)c(NC(=O)c2cc(S(=O)(=O)NC3CCCCC3C)ccc2F)c(C)c1 (stereo unspecified)	-	-	-	-	.	.
O=C(c1ccc(-c2cccc(Cl)c2Cl)o1)N1CCOCC1	7.3	-	-	-	-	-
O=c1[nH]cnc2c1[nH]c1ccccc12	8.7	-	-	-	-	-
COc1ccc([N+](=O)[O-])cc1-c1ccc(C=C2C(=O)N(C)C(=S)N(C)C2=O)o1	-	-	-	-	.	.
COCCOCCCN1CCC2(CC1)NC(=O)Cc1ccccc12	-	-	-	-	.	.
CCOC(=O)c1ccc(N2NC(=O)/C(=C/c3ccc(C)o3)C2=O)cc1	-	-	-	-	.	.
COc1ccccc1Cn1c(=S)[nH]c2cc(C(=O)N3CCC(C(N)=O)(N4CCCCC4)CC3)ccc2c1=O	5.8	-	-	-	-	-
Cc1ccc(NC(=O)C2CCN(S(=O)(=O)c3ccc(Cl)s3)CC2)cc1	5.9	-	-	-	-	-
SMILES	GPR151 ag	MITF inh	FBW7 activator	TEAD-YAP inh	GPR151 conf act	GPR119 ag
CCc1ccc(C(=O)NC(CC(C)C)C(=O)Nc2cc(C)on2)cc1 (stereo unspecified)	5.3	-	-	-	-	-
COc1ccc(C(=O)N2CCN(Cc3ccccc3)CC2)cc1	-	-	-	-	.	.
Cc1ccc(C2=Nn3c(C)nnc3SC2)cc1	-	-	-	-	.	.
O=C1CCCN1c1ccc(NS(=O)(=O)c2ccc(F)cc2)cc1	-	-	-	-	.	.
Cn1c(SC/C=C/c2ccccc2)nc2sc3c(c2c1=O)CCCC3	-	-	-	-	.	.
COC(=O)C1=CN(CC2CCCO2)C=C(C(=O)OC)C1c1cccc(Cl)c1 (stereo unspecified)	-	-	-	-	.	.
O=C(CC1S\C(=N/N=C/C=C/c2ccccc2)NC1=O)Nc1ccccc1F (stereo unspecified)	7.8	-	-	-	-	-
CC1(C2CCN(Cc3nc(-c4ccccc4)cs3)CC2)NC(=O)NC1=O (stereo unspecified)	5.6	-	-	-	-	-
COc1cccc(NC(=O)c2ccc(N3CCCC3)c([N+](=O)[O-])c2)c1	-	-	-	-	.	.
Cc1sc(NC(=O)/C=C\C(=O)O)nc1-c1ccccc1	6.9	-	-	-	-	-
COc1ccccc1CC(=O)Nc1ccc2ccccc2c1	-	-	-	-	.	.
Cc1cnc(Nc2nccc3ccccc23)nc1Nc1ccc(N2CCOCC2)cc1	6.0	-	-	50.0	-	-
Nc1nnc(-c2ccc(C(=O)O)cc2)s1	7.6	-	-	-	-	-
Cc1ccc(OCC(=O)Nc2ccc(Br)cn2)c(C)c1	8.3	-	-	-	-	-
C=CCNC(=O)c1cc(I)ccc1NC(=O)c1ccc(F)cc1	10.9	-	-	-	-	-
Cc1cc(C)n2nc(C(=O)N/N=C/c3cc(Cl)cc([N+](=O)[O-])c3O)nc2n1	-	-	-	-	.	.
CC(=O)c1ccc(C(=O)Nc2nccs2)cc1	-	-	-	-	.	.
COc1cc(C(=O)Nc2ccc3oc(-c4ccc(I)cc4)nc3c2)cc(OC)c1OC	20.9	-	-	-	-	-
Cc1ccc(C)c(S(=O)(=O)NC(C)C(=O)Nc2ccc(Cl)c(Cl)c2)c1 (stereo unspecified)	5.9	-	-	-	-	-
CCS(=O)(=O)N1CCCC(C(=O)N2CCc3ccccc3C2)C1 (stereo unspecified)	-	-	-	-	.	.
Cc1ccc(OCC(=O)NNC2=C(C(=O)C(F)(F)F)CCC2)cc1C	-	-	-	-	.	.
CC(C(=O)c1ccc(Cl)cc1Cl)n1c[n+](N)cn1 (stereo unspecified)	5.2	-	-	-	-	-
CCOc1cc(C)c(C(C)C)cc1S(=O)(=O)N(CC)CC	16	-	-	-	-	-
Cc1ccc(C2C=C(c3ccc(Br)cc3)Nc3nc4ccccc4n32)cc1 (stereo unspecified)	5.9	-	-	-	-	-
Cc1cc(-c2nnc3n2CCC3)c(C)n1-c1ccccc1	5.7	-	-	-	-	-
CCOC(=O)CS(=O)(=O)c1ccc(C(=O)N2CCN(c3ccccc3OC)CC2)cc1[N+](=O)[O-]	-	-	-	-	.	.
CCC(c1nnnn1C(C)(C)CC)N1CCN(Cc2ccccc2)CC1 (stereo unspecified)	6.3	-	-	-	-	-
CN1CCN(CC(=O)N2c3ccccc3Sc3ccccc32)CC1	-	-	-	-	.	.
